Bioassay records from PubChem BioAssay.
In the library only some 3.2% were active in any assay of this set; here they are far more common.
MEKK2 mut-MEK5: signal of MEK5 binding to mutant human MEKK2 PB1 domain | percent response, % at 10 µM | AID 1530 | bead flow cytometry, Alexa488-MEK5 binding to MEKK2 mutant | 290,000 tested, 0.35% active; in the data active = percent response above about 24%, passing the limit was not always enough
MEKK3 PB1 HTS: raises or lowers MEK5 binding to the human MEKK3 PB1 domain; Q99759; bead-based flow cytometry, Alexa488-MEK5 binding to MEKK3; actives lie on both sides; 0 = blocked by unlabeled MEK5, 100 = vehicle; binding response (% of control), % at 10 µM; 290,000 tested, 1.4% active;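 active = binding response more than 3 SD above or below the average of its plate-row segment, actives on both sides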;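 also: Alexa488 bead fluorescence after subtracting the streptavidin-only scavenger bead signal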
Target sequence (Q99759 whole entry, looked up, the tested form may be a part): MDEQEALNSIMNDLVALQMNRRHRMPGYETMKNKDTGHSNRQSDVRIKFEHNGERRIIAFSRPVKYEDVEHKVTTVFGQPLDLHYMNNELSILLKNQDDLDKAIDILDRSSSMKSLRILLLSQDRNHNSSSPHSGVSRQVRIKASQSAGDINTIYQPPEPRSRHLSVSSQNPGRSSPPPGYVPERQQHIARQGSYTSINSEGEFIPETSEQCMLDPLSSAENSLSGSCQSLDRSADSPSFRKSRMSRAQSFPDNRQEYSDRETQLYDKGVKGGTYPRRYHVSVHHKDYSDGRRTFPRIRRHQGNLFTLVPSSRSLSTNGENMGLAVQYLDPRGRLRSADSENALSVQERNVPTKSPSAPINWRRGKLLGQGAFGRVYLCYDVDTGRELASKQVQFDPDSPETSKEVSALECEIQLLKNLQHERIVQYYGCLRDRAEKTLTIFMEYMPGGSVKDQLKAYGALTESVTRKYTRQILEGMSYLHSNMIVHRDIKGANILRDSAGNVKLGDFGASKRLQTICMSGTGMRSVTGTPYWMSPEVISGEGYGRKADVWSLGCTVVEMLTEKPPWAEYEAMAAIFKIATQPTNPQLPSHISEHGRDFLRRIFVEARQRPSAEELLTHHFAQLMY
MEKK2wt PB1 HTS: raises or lowers MEK5 binding to wildtype human MEKK2 PB1 domain | binding response (% of control), % at 10 µM | Q9Y2U5 | bead flow cytometry, Alexa488-MEK5 binding to MEKK2 WT; actives lie on both sides | AID 1531 | 290,000 tested, 1.1% active; in the data active = binding response below about 67% or above about 130%
SKN-1 block: C. elegans SKN-1 inhibition; inhibition, % at 21.8 µM; 360,000 tested, 0.49% active; C. elegans VP596 Pgst-4::GFP/RFP ratio, acrylamide-induced, 24 h; AID 624304;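 active = interference check ratio from 0.5 to 1.5 plus GFP to RFP signal ratio inhibition reaching or exceeding a fixed threshold, cut at about 30% in these data, passing the limit was not always enough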
NRP1-CendR mod: alters CendR peptide binding to human NRP-1; O14786; FAM-RPARPAR peptide binding to NRP-1, fluorescence polarization; inhibition, % at 25 µM; 360,000 tested, 0.85% active; AID 602438;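 active = inhibition or corrected inhibition above about 18%, plus a signal ratio from 0.5 to 1.5, limit read from the data, passing the limit was not always enough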
MEKK2wt confirm: raises or lowers MEK5 binding to wildtype human MEKK2, retest | binding response (% of control), % at 10 µM | 5,900 tested, 2.4% active | shares compounds with MEKK3 PB1 HTS | bead flow cytometry, Alexa488-MEK5 binding to MEKK2 WT; actives lie on both sides; in the data active = binding response below about 16% or above about 210%; inactive = in between
MEKK2mut confirm: signal of MEK5 binding to mutant human MEKK2, retest; shares compounds with MEKK3 PB1 HTS; bead flow cytometry, Alexa488-MEK5 binding to MEKK2 mutant; percent response, % at 10 µM; 5,900 tested, 2% active; AID 1893; in the data active = percent response mostly above about 71%, no sharp cut-off; inactive = mostly below about 38%;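 also: higher means compound restores mutant binding toward wildtype level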
MEKK3-MEK5 inh: MEKK3-MEK5 PB1 inhibition, single concentration confirmation | 5,900 tested, 1.8% active | bead flow cytometry, Alexa488-MEK5 binding to MEKK3; active compounds read low | shares compounds with MEKK3 PB1 HTS | binding response (% of control), % at 10 µM;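 active = binding response below 72% of control, or above a set upper limit, though filed actives all read lower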;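 also: lower values mean stronger disruption of MEK5 binding to MEKK3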
Numbers stand for hits; . = inactive; / = no result shown; ! = repeats disagree; [ ] = another dose, or the depositor's remark.

SMILES	MEKK2 mut-MEK5	MEKK3 PB1 HTS	MEKK2wt PB1 HTS	SKN-1 block	NRP1-CendR mod	MEKK2wt confirm	MEKK2mut confirm	MEKK3-MEK5 inh
Cc1cc(C(=O)COC(=O)CNS(=O)(=O)c2ccc3ccccc3c2)c(C)n1-c1ccccc1	.	164	.	.	.	.	.	.
O=[N+]([O-])c1ccc(OS(=O)(=O)Cc2ccccc2)cc1	.	.	.	.	.	/	/	/
c1ccc(-c2cc(-c3nnc4n3N=C(c3ccc5ccccc5c3)CS4)[nH]n2)cc1	.	.	71[inhibitor]	.	.	.	.	.
CCC(C)[C@H](N)c1cn([C@@H](Cc2cc3ccccc3[nH]2)C(=O)N2CCNCC2)nn1 (stereo partly drawn)	.	.	151	.	.	.	.	.
CCn1ncc(C2=NOC(C(=O)Nc3ccc4c(c3)OCO4)C2)c1C (stereo not drawn)	.	2.0[inhibitor]	1.0[inhibitor]	.	.	.	.	.
O=C(OCCOc1ccccc1)c1cccc(S(=O)(=O)N2CCOCC2)c1	/	/	/	.	.	/	/	/
c1ccc2c(c1)OC(CCCN1CCCCC1)c1ccccc1S2 (stereo not drawn)	27.0	.	141.0	.	.	.	.	.
CCCCn1c(CN2CCOCC2)nc2c1c(=O)n(C)c(=O)n2C	.	.	.	.	.	/	/	/
CCOc1cc(C2C(C(=O)O)c3cc(OCC)c(OCC)cc3C(=O)N2C)ccc1O (stereo not drawn)	.	.	.	.	.	/	/	/
COc1cccc(Nc2nc(-c3sc(NC(=O)c4ccccc4)nc3C)cs2)c1	.	.	143.0	.	.	.	.	.
Cc1cc2cc(CNC(=O)NC3CCCCC3)ccc2[nH]1	51	62[inhibitor]	/	.	.	.	.	65
COc1ccccc1N1CC(C(=O)Nc2ccc(N3CCOCC3)cc2)CC1=O (stereo not drawn)	/	/	/	.	.	/	/	/
NS(=O)(=O)c1ccc(CCNCc2cc(Br)ccc2OCc2ccccc2F)cc1	.	.	.	.	.	/	/	/
Cc1ccc(-c2nc(C#N)c(NCc3cccc4c3OCO4)o2)cc1	.	70.0[inhibitor]	.	.	.	.	.	.
c1ccc(-c2csc(N3CCSCC3)n2)cc1	.	.	.	.	.	/	/	/
COc1ccc(C[C@H]2CN3C(=NC[C@H]3Cc3ccccc3)N2CCNC(=O)CCC2CCCCC2)cc1	.	.	164	.	.	.	.	.
CC1(C(=O)Nc2ccccc2Br)CCN1C(=O)Cc1ccccc1Cl (stereo not drawn)	/	/	/	.	.	/	/	/
CNc1nc(-c2ccccc2)c2sccc2n1	/	/	/	.	.	/	/	/
